Test results: the supplement of paper PMC10849652
Targets with a hit are over-represented here; the source holds about 7,900 in all. About 0.6% of all pairs of compound and target were hits. Unmarked numbers belong to inactive results.

How the values were obtained:
Test in all cases: log2 fold change, soluble protein after heating vs DMSO (PISA); higher = thermal stabilisation; K562 cells, 10 uM, 30 min; active = over 0.2 and 3.5 SD of the protein, either way, in both replicates (recomputed)
[1] = compound: C#Cc1cccc(Nc2ncnc3cc(OCCOC)c(OCCOC)cc23)c1 [erlotinib]
Outline: (§1)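 K562 cells at 2×10^6 cells/mL were treated with 10 μM compound for 30 min. Aliquots were heated for 3 min across 48°C-58°C, pooled, and extracted in PBS with 0.5% NP-40 at 4°C; soluble protein was the supernatant after 21,000xg for 90 min. Soluble protein was quantified by TMTpro 16plex LC-MS/MS with channel sums equalised, and reported as log2 fold change in thermal stability against DMSO controls, with values from duplicates.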

[2] = compound: C/C(=N\NC(=O)C1=CC(=CC=C1)S(=O)(=O)N2CCOCC2)/C3=C(C=CC(=C3)Cl)O
Outline: as §1

[3] = compound: C1=CC(=C(C=C1Cl)C2=NC3=NC=CN=C3C(=N2)NC4=CC=NC=C4)F
Outline: as §1

[4] = compound: C1=CC(=CC=C1C2=NC3=C(N2)C=C(C=C3)C(=O)N)OC4=CC=C(C=C4)Cl
Outline: as §1

[5] = compound: C1=CC2=C(C=CC(=C2)/C=C\3/C(=O)NC(=NCC4=CC=CS4)S3)N=C1
Outline: as §1

[6] = compound: C1=CC2=NC=CN=C2C=C1/C=C/3\C(=O)NC(=O)S3
Outline: as §1

[7] = compound: C1=CC=C(C=C1)C2=NC(=C(N2)C3=CC=NC=C3)C4=CC(=C(C=C4)Cl)O
Outline: as §1

[8] = compound: C1=CC=C2C(=C1)C3=NNC4=CC=CC(=C43)C2=O
Outline: as §1

[9] = compound: C1CCN(C1)C(=O)NC2=CC=CC(=C2)NC3=NC=C(C(=N3)NCCC4=CN=CN4)Br
Outline: as §1

[10] = compound: C1CN(CCC1(CC2=CC=C(C=C2)Cl)N)C3=NC=NC4=C3C=CN4
Outline: as §1

[11] = compound: C1COCCN1CCN2C3=CC=CC=C3N=C2NC(=O)C4=CC(=CC=C4)[N+](=O)[O-] [IRAK-1-4 Inhibitor I]
Outline: as §1

[12] = compound: C=CC(=O)N1CCC[C@@H](n2nc(-c3ccc(Oc4ccccc4)cc3)c3c(N)ncnc32)C1 [ibrutinib]
Outline: as §1

[13] = compound: CC(=O)c1cnc2ccc(-c3cc(Cl)c(O)c(Cl)c3)nc2c1N[C@H]1CC[C@H](CN(C)C)CC1
Outline: as §1

[14] = compound: CC(C)(C)Cn1c(N)nc2ccc(-c3[nH]c(C(C)(C)C)nc3-c3ccc(F)cc3)nc21 [ralimetinib]
Outline: as §1

[15] = compound: CC(C)(O)CC(=O)NCCn1ccc2ncnc(Nc3ccc(Oc4cccc(C(F)(F)F)c4)c(Cl)c3)c21
Outline: as §1

[16] = compound: CC(C)C1=C2N=C(C=C(N2N=C1)NCC3=CC=CC=C3)NCCCCCCN
Outline: as §1

[17] = compound: CC(C)C[C@@H](C=O)NC(=O)[C@H](CC(C)C)NC(=O)[C@H](CC(C)C)NC(=O)OCc1ccccc1
Outline: as §1

[18] = compound: CC(C)N(C[C@H]1O[C@@H](n2cnc3c(N)ncnc32)[C@H](O)[C@@H]1O)[C@H]1C[C@@H](CCc2nc3cc(C(C)(C)C)ccc3[nH]2)C1 [pinometostat]
Outline: as §1

[19] = compound: CC1=C(C(CC(=O)N1)C2=CC=C(C=C2)C(F)(F)F)C(=O)NC3=C(C=C4C(=C3)C=NN4)F
Outline: as §1

[20] = compound: CC1=C(C2=C(C=C1)C(=O)C3=CC=CC=C3N2CCCN)C
Outline: as §1

UniProt P56962, sequence (P56962 whole entry, looked up): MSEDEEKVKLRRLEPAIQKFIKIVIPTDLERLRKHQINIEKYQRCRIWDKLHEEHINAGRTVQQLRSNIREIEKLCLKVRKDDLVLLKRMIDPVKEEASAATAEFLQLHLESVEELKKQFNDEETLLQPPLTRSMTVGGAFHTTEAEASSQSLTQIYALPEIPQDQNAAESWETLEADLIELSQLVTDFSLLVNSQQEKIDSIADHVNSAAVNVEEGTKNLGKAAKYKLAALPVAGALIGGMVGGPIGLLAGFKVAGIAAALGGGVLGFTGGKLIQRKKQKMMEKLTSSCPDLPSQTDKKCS
UniProt O43815, sequence (O43815 whole entry, looked up): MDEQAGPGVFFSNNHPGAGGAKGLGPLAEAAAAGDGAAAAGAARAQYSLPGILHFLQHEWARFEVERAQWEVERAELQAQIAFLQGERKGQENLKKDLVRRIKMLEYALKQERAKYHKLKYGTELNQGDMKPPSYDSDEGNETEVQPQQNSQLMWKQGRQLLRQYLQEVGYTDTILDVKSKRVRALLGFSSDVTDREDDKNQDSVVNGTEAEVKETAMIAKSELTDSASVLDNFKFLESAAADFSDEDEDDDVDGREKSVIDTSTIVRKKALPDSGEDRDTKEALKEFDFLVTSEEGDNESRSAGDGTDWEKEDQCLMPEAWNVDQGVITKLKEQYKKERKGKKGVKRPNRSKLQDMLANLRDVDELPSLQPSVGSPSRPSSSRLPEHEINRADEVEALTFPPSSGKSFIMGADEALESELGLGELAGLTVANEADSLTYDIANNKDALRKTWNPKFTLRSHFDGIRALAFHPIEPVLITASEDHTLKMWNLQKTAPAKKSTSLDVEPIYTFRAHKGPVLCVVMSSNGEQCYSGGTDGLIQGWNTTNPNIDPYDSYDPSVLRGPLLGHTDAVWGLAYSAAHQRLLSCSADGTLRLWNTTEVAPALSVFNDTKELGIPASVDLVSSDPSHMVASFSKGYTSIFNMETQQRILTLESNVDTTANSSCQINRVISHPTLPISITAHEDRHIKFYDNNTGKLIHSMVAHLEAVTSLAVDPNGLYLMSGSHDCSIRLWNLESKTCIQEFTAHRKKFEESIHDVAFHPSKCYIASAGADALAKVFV
UniProt Q9UKI8, sequence (Q9UKI8 whole entry, looked up): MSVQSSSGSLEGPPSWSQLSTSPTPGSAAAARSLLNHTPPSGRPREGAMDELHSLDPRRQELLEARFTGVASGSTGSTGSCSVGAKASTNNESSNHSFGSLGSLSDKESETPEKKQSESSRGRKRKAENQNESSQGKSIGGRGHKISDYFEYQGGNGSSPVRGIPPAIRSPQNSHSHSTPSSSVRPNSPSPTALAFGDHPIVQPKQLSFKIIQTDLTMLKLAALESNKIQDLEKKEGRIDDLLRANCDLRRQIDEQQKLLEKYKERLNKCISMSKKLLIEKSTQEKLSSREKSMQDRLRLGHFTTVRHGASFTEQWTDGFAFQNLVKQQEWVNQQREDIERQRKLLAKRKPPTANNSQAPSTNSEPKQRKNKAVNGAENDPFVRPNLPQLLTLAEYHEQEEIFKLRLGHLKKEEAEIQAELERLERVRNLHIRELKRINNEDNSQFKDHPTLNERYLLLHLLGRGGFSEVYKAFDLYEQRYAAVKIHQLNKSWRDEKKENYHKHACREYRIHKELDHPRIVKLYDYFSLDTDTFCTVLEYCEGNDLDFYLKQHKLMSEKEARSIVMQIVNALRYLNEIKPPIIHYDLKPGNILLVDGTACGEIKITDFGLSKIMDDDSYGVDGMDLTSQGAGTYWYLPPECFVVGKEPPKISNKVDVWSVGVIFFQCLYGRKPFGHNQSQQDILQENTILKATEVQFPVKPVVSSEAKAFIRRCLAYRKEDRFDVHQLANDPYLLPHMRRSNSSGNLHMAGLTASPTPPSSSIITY
UniProt P35270, sequence (P35270 whole entry, looked up): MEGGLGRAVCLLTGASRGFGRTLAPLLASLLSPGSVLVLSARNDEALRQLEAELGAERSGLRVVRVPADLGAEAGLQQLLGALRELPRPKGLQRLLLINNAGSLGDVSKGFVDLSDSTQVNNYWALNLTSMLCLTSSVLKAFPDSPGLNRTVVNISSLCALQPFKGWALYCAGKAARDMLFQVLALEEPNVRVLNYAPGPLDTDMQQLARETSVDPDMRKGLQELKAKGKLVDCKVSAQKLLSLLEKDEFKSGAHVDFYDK
UniProt Q9Y5M8, sequence (Q9Y5M8 whole entry, looked up): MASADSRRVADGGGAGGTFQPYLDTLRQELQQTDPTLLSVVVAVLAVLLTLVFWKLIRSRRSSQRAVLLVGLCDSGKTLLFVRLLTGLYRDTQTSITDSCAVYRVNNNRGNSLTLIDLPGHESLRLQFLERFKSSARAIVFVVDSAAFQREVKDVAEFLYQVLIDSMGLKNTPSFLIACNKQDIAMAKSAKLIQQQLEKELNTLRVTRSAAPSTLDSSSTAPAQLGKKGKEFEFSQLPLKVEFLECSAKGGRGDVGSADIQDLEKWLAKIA
UniProt P23497, sequence (P23497 whole entry, looked up): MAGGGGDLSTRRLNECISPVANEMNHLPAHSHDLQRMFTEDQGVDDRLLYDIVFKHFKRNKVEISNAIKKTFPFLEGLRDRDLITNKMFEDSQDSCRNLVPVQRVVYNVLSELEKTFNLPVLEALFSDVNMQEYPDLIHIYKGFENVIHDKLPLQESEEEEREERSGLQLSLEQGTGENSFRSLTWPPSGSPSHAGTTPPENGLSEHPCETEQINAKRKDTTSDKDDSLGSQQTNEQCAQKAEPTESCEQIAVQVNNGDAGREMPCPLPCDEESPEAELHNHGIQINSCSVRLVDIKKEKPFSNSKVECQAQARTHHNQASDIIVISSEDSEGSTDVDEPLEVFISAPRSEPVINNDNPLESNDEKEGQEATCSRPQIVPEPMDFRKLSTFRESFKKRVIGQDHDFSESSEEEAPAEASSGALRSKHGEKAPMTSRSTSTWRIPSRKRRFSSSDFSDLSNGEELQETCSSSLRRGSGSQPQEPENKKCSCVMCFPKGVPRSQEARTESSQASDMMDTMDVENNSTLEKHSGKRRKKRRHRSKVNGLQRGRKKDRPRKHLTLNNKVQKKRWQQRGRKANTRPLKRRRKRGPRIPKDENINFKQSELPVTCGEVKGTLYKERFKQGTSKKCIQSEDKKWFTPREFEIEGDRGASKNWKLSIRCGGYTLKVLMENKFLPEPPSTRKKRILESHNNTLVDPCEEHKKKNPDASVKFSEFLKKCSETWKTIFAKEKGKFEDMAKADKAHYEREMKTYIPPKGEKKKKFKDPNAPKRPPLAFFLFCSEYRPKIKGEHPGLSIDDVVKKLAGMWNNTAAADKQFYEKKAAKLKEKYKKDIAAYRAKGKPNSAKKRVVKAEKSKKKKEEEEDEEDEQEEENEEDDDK
UniProt Q96DW6, sequence (Q96DW6 whole entry, looked up): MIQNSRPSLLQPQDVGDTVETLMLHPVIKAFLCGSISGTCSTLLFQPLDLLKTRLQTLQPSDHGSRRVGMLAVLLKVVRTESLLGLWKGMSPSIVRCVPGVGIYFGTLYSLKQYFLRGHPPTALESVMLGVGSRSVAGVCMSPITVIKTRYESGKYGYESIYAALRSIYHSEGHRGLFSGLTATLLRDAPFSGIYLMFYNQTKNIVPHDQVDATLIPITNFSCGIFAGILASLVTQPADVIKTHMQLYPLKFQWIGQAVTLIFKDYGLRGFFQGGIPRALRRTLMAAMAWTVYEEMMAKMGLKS

Target	log2 fold change [1]	log2 fold change [2]	log2 fold change [3]	log2 fold change [4]	log2 fold change [5]	log2 fold change [6]	log2 fold change [7]	log2 fold change [8]	log2 fold change [9]	log2 fold change [10]	log2 fold change [11]	log2 fold change [12]	log2 fold change [13]	log2 fold change [14]	log2 fold change [15]	log2 fold change [16]	log2 fold change [17]	log2 fold change [18]	log2 fold change [19]	log2 fold change [20]
TLK1 (UniProt Q9UKI8)	0.012	0.038	0.041	-0.012	0.042	0.005	0.01	-0.034	-0.032	-0.014	0.027	-0.003	-0.089	0.02	-0.032	-0.064	-0.041	-0.041	0.019	0.218 (active)
SPR (UniProt P35270)	0.018	-0.089	-0.01	0.005	0.115	0.016	0.732 (active)	0.096	0.02	0.034	0.063	0.04	0.344	0.017	-0.038	0.035	-0.008	-0.053	0.01	0.083
SP100 isoform 4 (UniProt P23497)	0.011	0.044	0.037	0.022	-0.071	0.063	0.033	-0.05	-0.001	0.035	0.006	-0.012	0.074	0.019	0.011	-0.015	-0.07	-0.035	0.029	-0.1
STRN (UniProt O43815)	-0.03	0	0.033	0.013	-0.008	0.005	0.213 (active)	0.025	-0.124	0.053	0.029	0.073	-0.046	0.13	-0.023	0.03	-0.066	-0.002	-0.037	0
SRPRB (UniProt Q9Y5M8)	-0.015	0.106	0.122	-0.018	0.045	-0.036	0.089	0.024	-0.006	0.017	-0.021	0.004	-0.014	0.034	-0.055	-0.036	-0.051	-0.026	-0.109	0.292 (active)
STAM2 (UniProt O75886)	-0.026	0.081	0.036	-0.031	0.022	0.01	0.002	-0.006	-0.047	-0.025	0.033	0.008	-0.018	0.034	0.038	-0.131	0.018	0.014	-0.063	0.004
SLC25A38 (UniProt Q96DW6)	0.007	-0.001	-0.023	-0.036	0.129	0.054	0.023	0.005	-0.005	0.055	0.005	-0.001	0.003	-0.053	0.035	0.049	-0.018	-0.03	0.012	0.01
STX17 (UniProt P56962)	0.206	0.003	0.124	0.015	0.041	0.016	-0.01	0.059	-0.004	0.027	-0.062	0.002	0.031	0.037	-0.063	-0.235	0.028	0.006	0.062	0.138
